Targets with the largest changes are over-represented here; the source holds about 21,000 in all.
Compound: CC1Cc2ccccc2N1C(=O)C1CCCN(C1)C(=O)CCl (mixture of isomers) [TRIM25 ligand 11 (diastereomer mixture)]
Assay: probe-labelled cysteine peptide fold change vs DMSO (competition) (log2 fold change); higher = less target engagement (more negative = stronger competition)
Details: 10 µM; THP-1; incubation time: 4 h
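Also: competitive chemoproteomic profiling in live THP-1 cells with an iodoacetamide desthiobiotin (IA-DTB) probe, comparing probe-labelled peptide intensities in compound-treated cells against DMSO-treated controls.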

Chain of UniProt P21359 (P21359 whole entry, looked up): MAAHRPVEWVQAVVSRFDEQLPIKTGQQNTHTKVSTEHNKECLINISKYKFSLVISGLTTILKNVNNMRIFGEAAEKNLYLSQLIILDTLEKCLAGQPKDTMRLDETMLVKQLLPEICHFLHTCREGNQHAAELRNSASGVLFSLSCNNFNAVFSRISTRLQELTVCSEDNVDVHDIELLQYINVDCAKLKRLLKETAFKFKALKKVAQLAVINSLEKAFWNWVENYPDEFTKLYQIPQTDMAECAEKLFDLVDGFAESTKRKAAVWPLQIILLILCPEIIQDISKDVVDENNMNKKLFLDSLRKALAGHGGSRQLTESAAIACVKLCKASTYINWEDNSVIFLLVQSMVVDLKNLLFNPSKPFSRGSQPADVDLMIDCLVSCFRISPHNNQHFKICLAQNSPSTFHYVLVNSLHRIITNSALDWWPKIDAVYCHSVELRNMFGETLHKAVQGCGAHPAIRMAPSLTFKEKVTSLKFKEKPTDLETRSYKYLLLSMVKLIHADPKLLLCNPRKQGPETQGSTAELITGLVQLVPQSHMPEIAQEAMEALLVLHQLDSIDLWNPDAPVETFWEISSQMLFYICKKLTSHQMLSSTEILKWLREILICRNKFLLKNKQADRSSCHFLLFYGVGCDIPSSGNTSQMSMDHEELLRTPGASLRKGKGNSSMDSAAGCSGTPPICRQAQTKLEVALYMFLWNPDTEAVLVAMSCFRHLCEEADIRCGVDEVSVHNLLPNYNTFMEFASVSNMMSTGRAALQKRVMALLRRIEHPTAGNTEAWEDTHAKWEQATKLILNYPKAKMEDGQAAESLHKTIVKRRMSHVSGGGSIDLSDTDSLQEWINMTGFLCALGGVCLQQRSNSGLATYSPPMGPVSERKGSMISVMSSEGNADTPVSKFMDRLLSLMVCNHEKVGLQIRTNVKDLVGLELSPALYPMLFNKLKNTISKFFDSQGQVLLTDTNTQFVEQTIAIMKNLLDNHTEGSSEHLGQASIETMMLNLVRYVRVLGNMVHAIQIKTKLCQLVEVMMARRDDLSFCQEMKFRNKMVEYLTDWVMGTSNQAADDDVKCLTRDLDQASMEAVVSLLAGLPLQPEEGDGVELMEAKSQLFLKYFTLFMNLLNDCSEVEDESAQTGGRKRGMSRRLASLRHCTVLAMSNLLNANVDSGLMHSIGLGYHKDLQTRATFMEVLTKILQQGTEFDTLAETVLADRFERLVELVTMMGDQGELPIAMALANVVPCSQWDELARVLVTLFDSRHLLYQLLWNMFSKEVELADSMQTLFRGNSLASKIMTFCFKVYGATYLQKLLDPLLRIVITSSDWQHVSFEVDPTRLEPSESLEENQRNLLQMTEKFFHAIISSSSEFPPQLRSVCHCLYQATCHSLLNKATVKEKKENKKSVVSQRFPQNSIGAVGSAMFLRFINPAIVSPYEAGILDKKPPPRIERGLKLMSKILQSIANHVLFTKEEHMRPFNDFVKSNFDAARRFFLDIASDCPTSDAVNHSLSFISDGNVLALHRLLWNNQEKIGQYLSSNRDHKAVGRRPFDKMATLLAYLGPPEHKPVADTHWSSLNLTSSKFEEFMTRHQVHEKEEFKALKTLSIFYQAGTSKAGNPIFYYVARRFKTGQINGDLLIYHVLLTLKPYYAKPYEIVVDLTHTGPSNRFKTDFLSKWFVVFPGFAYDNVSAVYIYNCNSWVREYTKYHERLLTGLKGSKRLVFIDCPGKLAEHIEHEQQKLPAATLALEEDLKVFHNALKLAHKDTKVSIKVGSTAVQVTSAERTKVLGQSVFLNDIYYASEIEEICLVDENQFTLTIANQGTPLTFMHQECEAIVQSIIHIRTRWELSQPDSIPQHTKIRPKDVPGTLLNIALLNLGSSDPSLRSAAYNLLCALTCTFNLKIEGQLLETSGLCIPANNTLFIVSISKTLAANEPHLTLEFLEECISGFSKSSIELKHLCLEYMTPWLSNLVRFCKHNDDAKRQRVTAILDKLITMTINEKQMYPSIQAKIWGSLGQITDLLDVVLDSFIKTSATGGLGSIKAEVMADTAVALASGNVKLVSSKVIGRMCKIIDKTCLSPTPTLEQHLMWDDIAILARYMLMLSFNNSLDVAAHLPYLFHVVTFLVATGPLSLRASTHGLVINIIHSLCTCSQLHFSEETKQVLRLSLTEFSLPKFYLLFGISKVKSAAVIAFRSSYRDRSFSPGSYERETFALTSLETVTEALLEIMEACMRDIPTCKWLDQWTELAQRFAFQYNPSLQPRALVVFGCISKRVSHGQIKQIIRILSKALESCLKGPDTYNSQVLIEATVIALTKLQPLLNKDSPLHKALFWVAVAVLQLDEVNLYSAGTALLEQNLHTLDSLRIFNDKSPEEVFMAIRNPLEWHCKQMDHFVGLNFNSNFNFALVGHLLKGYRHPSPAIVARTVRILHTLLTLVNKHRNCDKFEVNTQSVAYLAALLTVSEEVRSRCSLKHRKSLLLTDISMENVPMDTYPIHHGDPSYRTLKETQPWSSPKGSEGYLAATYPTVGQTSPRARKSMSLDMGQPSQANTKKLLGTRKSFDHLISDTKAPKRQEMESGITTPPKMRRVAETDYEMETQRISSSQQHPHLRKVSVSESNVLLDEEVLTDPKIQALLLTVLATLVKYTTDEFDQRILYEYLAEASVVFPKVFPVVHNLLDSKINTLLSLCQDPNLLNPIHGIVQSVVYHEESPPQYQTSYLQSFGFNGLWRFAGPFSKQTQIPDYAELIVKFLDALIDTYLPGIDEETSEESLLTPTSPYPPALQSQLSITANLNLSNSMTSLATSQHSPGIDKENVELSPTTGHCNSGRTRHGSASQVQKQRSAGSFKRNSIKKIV
Chain of UniProt Q9Y6K5 (Q9Y6K5 whole entry, looked up): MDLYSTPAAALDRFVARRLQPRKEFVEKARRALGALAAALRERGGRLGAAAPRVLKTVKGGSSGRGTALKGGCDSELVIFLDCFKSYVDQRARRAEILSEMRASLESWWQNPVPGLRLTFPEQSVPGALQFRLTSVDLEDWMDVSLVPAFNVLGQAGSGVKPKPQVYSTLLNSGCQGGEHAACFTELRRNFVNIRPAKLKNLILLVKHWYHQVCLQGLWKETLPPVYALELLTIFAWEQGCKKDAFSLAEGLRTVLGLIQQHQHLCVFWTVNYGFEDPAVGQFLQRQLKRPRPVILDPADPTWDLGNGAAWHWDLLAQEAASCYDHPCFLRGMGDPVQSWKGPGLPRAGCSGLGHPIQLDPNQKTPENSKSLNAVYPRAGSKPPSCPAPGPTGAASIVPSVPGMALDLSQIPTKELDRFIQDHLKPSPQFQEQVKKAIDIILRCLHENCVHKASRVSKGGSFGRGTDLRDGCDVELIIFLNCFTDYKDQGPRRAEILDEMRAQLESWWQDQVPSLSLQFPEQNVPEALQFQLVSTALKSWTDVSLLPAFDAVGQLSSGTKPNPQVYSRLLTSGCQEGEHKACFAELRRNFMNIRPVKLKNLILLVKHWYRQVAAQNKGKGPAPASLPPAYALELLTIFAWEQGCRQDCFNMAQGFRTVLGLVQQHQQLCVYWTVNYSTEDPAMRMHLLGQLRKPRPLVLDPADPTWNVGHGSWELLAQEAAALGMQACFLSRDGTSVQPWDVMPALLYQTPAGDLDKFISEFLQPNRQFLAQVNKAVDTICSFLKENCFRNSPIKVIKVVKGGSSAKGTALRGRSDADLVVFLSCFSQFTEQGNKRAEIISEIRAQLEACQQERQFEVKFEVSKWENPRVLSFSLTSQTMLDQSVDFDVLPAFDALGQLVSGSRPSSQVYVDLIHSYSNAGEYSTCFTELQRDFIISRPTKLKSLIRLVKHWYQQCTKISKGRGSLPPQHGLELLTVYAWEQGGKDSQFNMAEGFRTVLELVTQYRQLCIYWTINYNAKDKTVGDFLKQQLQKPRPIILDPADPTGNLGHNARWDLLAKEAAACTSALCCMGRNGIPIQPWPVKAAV
Chain of UniProt Q9BSC4 (Q9BSC4 whole entry, looked up): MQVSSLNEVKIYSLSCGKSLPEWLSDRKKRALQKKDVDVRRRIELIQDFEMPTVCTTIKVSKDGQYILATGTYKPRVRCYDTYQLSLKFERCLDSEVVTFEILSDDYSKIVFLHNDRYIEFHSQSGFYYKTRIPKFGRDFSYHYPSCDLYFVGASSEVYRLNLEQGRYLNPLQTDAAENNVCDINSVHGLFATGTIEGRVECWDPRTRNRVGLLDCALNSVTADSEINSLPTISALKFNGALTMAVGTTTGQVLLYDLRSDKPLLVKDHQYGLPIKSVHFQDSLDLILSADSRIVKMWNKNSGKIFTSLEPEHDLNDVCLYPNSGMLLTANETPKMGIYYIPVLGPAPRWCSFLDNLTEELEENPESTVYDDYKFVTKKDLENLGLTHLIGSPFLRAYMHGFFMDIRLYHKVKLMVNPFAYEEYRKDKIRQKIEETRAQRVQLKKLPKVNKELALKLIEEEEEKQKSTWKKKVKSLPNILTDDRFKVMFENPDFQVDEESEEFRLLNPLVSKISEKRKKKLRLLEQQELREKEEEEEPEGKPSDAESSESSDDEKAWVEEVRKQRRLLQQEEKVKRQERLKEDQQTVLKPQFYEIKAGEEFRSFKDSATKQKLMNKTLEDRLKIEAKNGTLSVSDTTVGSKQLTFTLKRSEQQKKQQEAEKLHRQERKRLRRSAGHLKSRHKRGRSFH
Chain of UniProt Q56VL3 (Q56VL3 whole entry, looked up): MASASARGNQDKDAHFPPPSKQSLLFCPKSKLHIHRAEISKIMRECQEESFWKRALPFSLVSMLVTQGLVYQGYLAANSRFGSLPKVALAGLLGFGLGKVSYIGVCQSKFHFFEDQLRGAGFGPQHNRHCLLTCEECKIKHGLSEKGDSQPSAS
Chain of UniProt P68402 (P68402 whole entry, looked up): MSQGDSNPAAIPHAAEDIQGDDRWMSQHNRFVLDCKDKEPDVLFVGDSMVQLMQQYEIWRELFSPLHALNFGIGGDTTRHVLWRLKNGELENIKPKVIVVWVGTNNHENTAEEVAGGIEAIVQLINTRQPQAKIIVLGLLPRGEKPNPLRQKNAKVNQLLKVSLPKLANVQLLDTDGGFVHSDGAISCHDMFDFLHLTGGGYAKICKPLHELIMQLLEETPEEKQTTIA

Target | probe-labelled cysteine peptide fold change
P4HB_P07237_312_ILEFFGLKKEECPAVR (UniProt P07237) | -0.567
NOL9_Q5SY16_219_WSMQNFSPQCSIVLLEHLK (UniProt Q5SY16) | 0.0873
PARP1_P09874_845_IEREGECQR (UniProt P09874) | -0.00747
NOL10_Q9BSC4_147_DFSYHYPSCDLYFVGASSEVYR (UniProt Q9BSC4) | -0.459
OCIAD2_Q56VL3_106_VSYIGVCQSK (UniProt Q56VL3) | -0.0503
OAS3_Q9Y6K5_350_AGCSGLGHPIQLDPNQK (UniProt Q9Y6K5) | -0.0319
PAFAH1B1_P43034_281_EHEHVVECISWAPESSYSSISEATGSETK (UniProt P43034) | -0.156
PAK2_Q13177_352_ECLQALEFLHANQVIHR (UniProt Q13177) | 0.0134
NIT2_Q9NQR4_153_VGLGICYDMR (UniProt Q9NQR4) | -0.261
NOC4L_Q9BVI4_509_KGPEPVPLEFIPAQGLLGRPGELCAQHFTLS (UniProt Q9BVI4) | 0.0196
NVL_O15381_803_EASICALR (UniProt O15381) | 0.0326
PDLIM7_Q9NR12_370_MTWHVHCFTCAACK (UniProt Q9NR12) | -0.0568
PCBP1_Q15365_293_GYWASLDASTQTTHELTIPNNLIGCIIGR (UniProt Q15365) | -0.0964
NUP205_Q92621_1032_TCLHAILNILEK (UniProt Q92621) | 0.00038
ORC3_Q9UBD5_158_LISQLMDCCVDIK (UniProt Q9UBD5) | -0.0854
NUS1_Q96E22_235_QKRPTDLDVDTLASLLSSNGCPDPDLVLK (UniProt Q96E22) | -0.332
P4HB_P07237_397+400_NVFVEFYAPWCGHCK (UniProt P07237) | -0.122
NDRG1_Q92597_289_MADCGGLPQISQPAK (UniProt Q92597) | -0.006
NFX1_Q12986_295_STCDSENLAVINK (UniProt Q12986) | 0.0624
PAFAH1B2_P68402_206_ICKPLHELIMQLLEETPEEK (UniProt P68402) | -0.486

Target | probe-labelled cysteine peptide fold change
NLRX1_Q86UT6_713_CTVVAAVLGSGR (UniProt Q86UT6) | -0.136
PABPC4_Q13310-3_488_VGSECPDR (UniProt Q13310) | -0.118
PDCD2L_Q9BRP1_191_LQDAVLGAAHPVPPGLPLFLPYYICVADEDDYRDFVNLDHAHSLLR (UniProt Q9BRP1) | -0.928
PATZ1_Q9HBE1_297_EAGILPCGLCGK (UniProt Q9HBE1) | 0.00899
PDF_Q9HBH1_222_IIQHEMDHLQGCLFIDK (UniProt Q9HBH1) | -0.0352
NEK1_Q96PY6_276_FLSPQLIAEEFCLK (UniProt Q96PY6) | 0.0381
NDUFB10_O96000_119_EGQNYQQNCIK (UniProt O96000) | -0.0835
PAICS_P22234_100_CGETAFIAPQCEMIPIEWVCR (UniProt P22234) | 0.00496
NOB1_Q9ULX3_147_GHSACEPENLEFSSFMFWR (UniProt Q9ULX3) | -0.0264
NOP58_Q9Y2X3_106_LNLSCIHSPVVNELMR (UniProt Q9Y2X3) | 0.0103
PDPR_Q8NCN5_357_LVNCPETFTPDMR (UniProt Q8NCN5) | -0.0721
NUP107_P57740_749_EHLCIR (UniProt P57740) | 0.128
NF1_P21359_1016_LCQLVEVMMAR (UniProt P21359) | 0.0549
NDUFB7_P17568_90_HDWDYCEHR (UniProt P17568) | 0.161
NUP160_Q12769_529_NLQQEFWCK (UniProt Q12769) | 0.248
OPLAH_O14841_1053_DIPLNQGCLAPVR (UniProt O14841) | -0.146
NLRX1_Q86UT6_259_LAGTGLCSDPEEPQEPAAIIVNLLR (UniProt Q86UT6) | 0.274
NUP160_Q12769_1042_QLVVVLCER (UniProt Q12769) | 0.25
NOP2_P46087_393_ILDMCCAPGGK (UniProt P46087) | -0.0381
PARP4_Q9UKK3_1099_LLVYGFIPHCTQATLCALIQEK (UniProt Q9UKK3) | 0.224

From the supplement of paper PMC12067093, “Discovery and optimisation of a covalent ligand for TRIM25 and its application to targeted protein ubiquitination” (Chemical Science, 2025)
